Source: PubChem (Johns Hopkins Ion Channel Center)
KCNQ2 pot – potentiators of rat KCNQ2 potassium channel; O88943; CHO-K1 KCNQ2, FluxOR thallium flux fluorescence; stronger effect = higher value; B-score at 10 µM; 310,000 compounds, 0.54% hits; AID 2239;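 active means fluorescence ratio B-score at least 3 SD of library B-scores, with initial fluorescence B-score within 3 of them, cut at about 5.3 in these data; same plate scores as AID 2156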;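 further: B-score of peak minus minimum over baseline fluorescence ratio after K+ and Tl+ stimulus; positive B-score means potentiation of KCNQ2 with more thallium influx and brighter signal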
Target sequence (O88943 whole entry, looked up): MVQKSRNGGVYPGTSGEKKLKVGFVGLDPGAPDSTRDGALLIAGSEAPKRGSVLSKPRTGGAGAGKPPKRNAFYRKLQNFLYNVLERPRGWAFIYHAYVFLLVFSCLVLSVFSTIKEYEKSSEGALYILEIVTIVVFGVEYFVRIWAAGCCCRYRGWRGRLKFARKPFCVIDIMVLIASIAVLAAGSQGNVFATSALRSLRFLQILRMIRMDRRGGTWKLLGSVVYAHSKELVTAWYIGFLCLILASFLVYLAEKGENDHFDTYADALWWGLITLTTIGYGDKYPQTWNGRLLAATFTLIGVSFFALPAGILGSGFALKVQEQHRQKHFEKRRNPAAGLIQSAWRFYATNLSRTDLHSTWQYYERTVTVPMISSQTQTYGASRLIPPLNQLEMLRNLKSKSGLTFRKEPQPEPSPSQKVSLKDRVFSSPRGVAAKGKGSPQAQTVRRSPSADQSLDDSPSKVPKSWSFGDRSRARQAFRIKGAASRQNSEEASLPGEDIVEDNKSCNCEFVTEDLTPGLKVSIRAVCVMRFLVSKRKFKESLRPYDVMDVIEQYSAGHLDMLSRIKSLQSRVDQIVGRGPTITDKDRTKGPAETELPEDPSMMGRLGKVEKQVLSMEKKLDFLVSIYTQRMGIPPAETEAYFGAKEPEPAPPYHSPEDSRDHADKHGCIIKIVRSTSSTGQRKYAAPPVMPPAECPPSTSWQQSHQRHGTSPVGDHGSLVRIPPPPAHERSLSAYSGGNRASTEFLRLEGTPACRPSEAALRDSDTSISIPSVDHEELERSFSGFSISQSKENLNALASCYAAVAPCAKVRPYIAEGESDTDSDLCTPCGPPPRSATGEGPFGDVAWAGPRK
KCNQ2 inh – inhibitors of rat KCNQ2 potassium channel | 310,000 compounds, 1.1% hits | AID 2156 | B-score at 10 µM | CHO-K1 KCNQ2, FluxOR thallium flux, 20 min; stronger effect = lower value | O88943;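 active means fluorescence ratio B-score at most minus 3 library SDs, with starting brightness B-score within 2 library SDs, cut at about -5.5 in these data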
Kir21 confirm – confirmation of mouse Kir2.1 potassium channel inhibitors | 2,300 compounds, 41% hits | shares compounds with KCNQ2 pot | Kir2.1-expressing cells, FluxOR thallium flux fluorescence; stronger effect = lower value | Tl flux remaining, % of negative control (stronger effect = lower value), % at 10 µM;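 active means Primary-screen hit whose thallium flux fell at least 3 control SD below untreated wells in both duplicates, with normal baseline fluorescence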;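 further: 0% = blank wells without stimulus and 100% = stimulated no-compound controls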
HEK293 ctr – counter-screen for Kir2.1 inhibitors: effect in parental HEK293 cells; FluxOR thallium flux fluorescence; 0% = unstimulated blank wells; AID 2105; shares compounds with KCNQ2 pot; 2,300 compounds, 19% hits; FluxOR signal as % of negative control (100 = no effect), % at 10 µM;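 active means dye signal at least 3 control SD above or below untreated wells in both duplicates, raw fluorescence within 3, either direction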;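 further: percent is based on the flux ratio of peak minus minimum fluorescence over baseline F0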
CHO-K1 Tl ctr – alters thallium flux in parental CHO-K1 cells, KCNQ2 counter-screen | shares compounds with KCNQ2 pot | FluxOR thallium flux fluorescence; zero = vehicle mean+3SD, 100% = vehicle-minus-blank window | activity increase over 3SD of controls, % at 10 µM | 1,200 compounds, 43% hits | AID 2282;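 active means signal rise of at least 3 SD above the untreated control mean, in both duplicate wells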;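 further: counter screen of KCNQ2 potentiator hits so any rise reflects channel-independent effects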
KCNQ1 sel pot – selectivity of KCNQ2 potentiators: effect on human KCNQ1; shares compounds with KCNQ2 pot; CHO KCNQ1 stable, FluxOR thallium flux fluorescence; beyond 3SD, as % of vehicle-control signal; activation over 3SD threshold, % at 10 µM; 1,200 compounds, 28% hits;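 active means fluorescence ratio rise of at least 3 SD of vehicle wells above their mean, in both replicate wells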;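 further: 0% = vehicle mean plus 3 SD and 100% = vehicle minus unstimulated blank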
KCNQ2 pot confirm – rat KCNQ2 channel potentiator confirmation; shares compounds with KCNQ2 pot; CHO-KCNQ2 cells, FluxOR thallium flux fluorescence; potentiation, less the hit threshold, % at 10 µM; 1,200 compounds, 68% hits; AID 2287;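 active means fluorescence ratio rising 3 SD or more over the vehicle control mean in both replicates, plus primary screen hit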;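 further: peak minus minimum thallium fluorescence divided by baseline after K/Tl stimulus; 0% = vehicle mean plus 3 SD and 100% = vehicle minus unstimulated blank difference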
Kir2-1 sel – selectivity of KCNQ2 potentiators: effect on mouse Kir2.1 | shares compounds with KCNQ2 pot | HEK293 Kir2.1, FluxOR thallium flux fluorescence | activity over 3SD threshold, % at 10 µM | 1,200 compounds, 2% hits;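 active means fluorescence ratio rise of at least 3 SD above the vehicle-control mean, seen in both replicates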;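 further: 0% = vehicle mean plus 3 SD and 100% = vehicle minus no-stimulus blank window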
KCNQ2 W236L pot – potentiates the retigabine-insensitive rat KCNQ2 W236L mutant channel | AID 2558 | 940 compounds, 10% hits | current increase over 3SD of negative controls (%), stronger effect = higher value, % at 25 µM | CHO KCNQ2-W236L, automated patch clamp current | shares compounds with KCNQ2 pot;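 active means current increase at least 3 SD of the untreated controls above them in both duplicate recordings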
Active calls of the source: *; i = inactive; nt = no result given. Most compounds without a hit are left out; they make up all but 1.6% or so of the library.

SMILES	KCNQ2 pot	KCNQ2 inh	Kir21 confirm	HEK293 ctr	CHO-K1 Tl ctr	KCNQ1 sel pot	KCNQ2 pot confirm	Kir2-1 sel	others
COc1ccccc1NS(=O)(=O)c1ccc(Cl)c(NC(=S)NC(=O)C2CCCC2)c1	nt	i	nt	nt	nt	nt	nt	nt
COc1ccc(S(=O)(=O)N(C)c2ccc(C(=O)N3CCCCC3)cc2)cc1OC	1.4	i	nt	nt	nt	nt	nt	nt
Cc1ccc(NC(=O)c2sc(Cl)nc2-c2ccccc2)cc1	nt	i	nt	nt	nt	nt	nt	nt
O=C(NCc1ccc(Cl)cc1Cl)C1CC(=O)N(Cc2ccccc2)C1 (stereo not given)	2.2	i	nt	nt	nt	nt	nt	nt
CCCN1CCC(NC23CC4CC(CC(C4)C2)C3)CC1	0.34	i	54%*	i	nt	nt	nt	nt
O=C(Nc1cccnc1)c1ccc(Oc2ccccc2)cc1	18*	i	i	i	-12	-18	85*	-49	KCNQ2 W236L pot=i
COCCCNCCCOc1ccc(Cl)cc1Br	nt	i	nt	nt	nt	nt	nt	nt
CCOc1cc(C(=O)Nc2cccc(OCC(=O)N3CCOCC3)c2)cc(OCC)c1OCC	nt	i	nt	nt	nt	nt	nt	nt
O=C(COc1ccccc1)NNC(=O)COc1ccc([N+](=O)[O-])cc1	1.2	i	nt	nt	nt	nt	nt	nt
CCC(NC(=S)NC1CCCCC1)c1ccc(C)cc1 (stereo not given)	22*	i	i	i	-6	-15	71*	-46	KCNQ2 W236L pot=i
O=C(Nc1cccc(F)c1)C1CCN(C(=O)NCc2ccccc2)CC1	nt	i	nt	nt	nt	nt	nt	nt
COc1ccc2[nH]c(C)c(-c3csc(N)n3)c2c1	nt	i	nt	nt	nt	nt	nt	nt
Cc1ccc(NCN2C(=O)C3C4CCC(C4)C3C2=O)cc1 (stereo not given)	6.2*	i	i	i	-25	-35	-19	-42
CCCOc1ccc(CC(=O)NCCc2ccccc2)cc1OC	nt	i	nt	nt	nt	nt	nt	nt
CN(CCOC(=O)CN1C(=O)c2ccccc2C1=O)C1=NS(=O)(=O)c2ccccc21	0.4	i	nt	nt	nt	nt	nt	nt
COc1ccc(Cl)cc1C(=O)NNC(=O)c1csc(N2CCOCC2)n1	nt	i	nt	nt	nt	nt	nt	nt
COCCNC(=O)/C(C#N)=C/c1cccc(/C=C(\C#N)C(=O)NCCOC)c1	9.3*	i	i	i	-7	2.5*	1.3*	-30	KCNQ2 W236L pot=9.2%*
Cc1ccc(C)c(S(=O)(=O)N2CCN(C(=O)c3cccn3C)CC2)c1	0.27	i	nt	nt	nt	nt	nt	nt
CCNC(=O)c1ccc(NC(=O)CC2SC(N3CCCC3)=NC2=O)cc1 (stereo not given)	1.7	i	nt	nt	nt	nt	nt	nt
CCC1C(=O)C(CC)C(c2ccccc2)NC1c1ccccc1 (stereo not given)	nt	i	nt	nt	nt	nt	nt	nt
CCCC1=C(C(=O)OCC)C(c2ccc(OC)c(CSc3ccccn3)c2)C(C#N)=C(N)O1 (stereo not given)	nt	i	nt	nt	nt	nt	nt	nt
O=S(=O)(NCC1CCCO1)c1ccc(Cl)nc1 (stereo not given)	nt	i	nt	nt	nt	nt	nt	nt
O=C(CN1C(=O)c2ccccc2C1=O)OCC(=O)c1ccccc1	nt	i	nt	nt	nt	nt	nt	nt
O=C(Nc1ccc(S(=O)(=O)N2CCOCC2)cc1)c1ccc(Cl)cc1Cl	1.6	i	nt	nt	nt	nt	nt	nt
CC1=CC(C)(C)N(C(=O)CSc2nnc(N)s2)c2cc(C)c(C)cc21	1	i	nt	nt	nt	nt	nt	nt
SMILES	KCNQ2 pot	KCNQ2 inh	Kir21 confirm	HEK293 ctr	CHO-K1 Tl ctr	KCNQ1 sel pot	KCNQ2 pot confirm	Kir2-1 sel	others
CSc1ccccc1NC(=O)CSc1n[nH]c(N)n1	nt	i	nt	nt	nt	nt	nt	nt
O=S(=O)(c1ccc(NC(=S)N/N=C/c2ccc(O)c(O)c2)cc1)N1CCOCC1	nt	i	nt	nt	nt	nt	nt	nt
O=C(NC(=S)Nc1ccccc1)c1cc(-c2ccccc2)nc2ccccc12	17*	i	i	131%*	-13	-21	1.7*	-34	KCNQ2 W236L pot=i
CCCCN(C(=O)/C=C/c1ccccc1)C1CCS(=O)(=O)C1 (stereo not given)	0.07	i	nt	nt	nt	nt	nt	nt
c1ccc(COc2ccccc2CNC23CC4CC(CC(C4)C2)C3)cc1	nt	i	42%*	i	nt	nt	nt	nt
COc1ccc(C[C@H]2CN3C(=NC[C@H]3Cc3ccccc3)N2CCNC(=O)c2ccc(C)c(Br)c2)cc1	nt	i	28%*	i	nt	nt	nt	nt
COC(=O)C(Cc1ccccc1)NC(=S)NC(=O)c1ccccc1 (stereo not given)	nt	i	nt	nt	nt	nt	nt	nt
COc1ccccc1Cc1nnc(NC(=O)C2CCN(C(=O)c3ccco3)CC2)s1	nt	i	nt	nt	nt	nt	nt	nt
Cc1cccc(N(C(=O)c2snc(C(N)=O)c2N)C(C(=O)NCC2CCCO2)c2ccc(N(C)C)cc2)c1C (stereo not given)	nt	i	nt	nt	nt	nt	nt	nt
Cc1cccc2c(=O)cc(C)n(CC(N)=O)c12	1.4	i	nt	nt	nt	nt	nt	nt
COc1ccc(CNc2ccccc2)cc1Br	nt	i	nt	nt	nt	nt	nt	nt
COc1ccc(C(=O)NNC(=O)C(=O)Nc2ccc(C)cc2)cc1	28*	i	i	234%*	5.7*	-6	7.6*	-29	KCNQ2 W236L pot=i
CN(C)c1ccc(NC(=O)CCCc2ccccc2)cc1	5.5*	i	i	i	13*	-16	-15	-33	KCNQ2 W236L pot=i
CCc1ccc(OCC(=O)NNC(=O)c2cc(S(=O)(=O)N(C)C)ccc2N2CCCC2)cc1	0.12	i	nt	nt	nt	nt	nt	nt
CCn1c(=O)n(CC)c2cc(NC(=O)C(C)c3ccccc3)c(Br)cc21 (stereo not given)	22*	i	i	i	-8	-24	95*	-24	KCNQ2 W236L pot=i
CC1=CC(C)(C)N(C(=O)CSc2nnc(C)s2)c2ccc(C)cc21	nt	i	70%*	i	nt	nt	nt	nt
C=CCN1C(=O)CSc2ccc(C(=O)NCc3cccs3)cc21	0.15	i	nt	nt	nt	nt	nt	nt
CC1=NN(C(=O)c2ccccc2C)C(O)(c2ccc(Cl)cc2)C1 (stereo not given)	11*	i	i	i	22*	-16	-14	-35
O=C(NC(=S)Nc1cccc2cc(O)ccc12)c1ccccc1Br	nt	i	nt	nt	nt	nt	nt	nt
O=C(Nc1ccc(Cl)cc1Cl)c1n[nH]c(Cn2cncn2)n1	7.1*	i	i	i	-11	50*	-9	-23	KCNQ2 W236L pot=i
CN(C)CC/C=C1\c2ccccc2Sc2ccc(Cl)cc21	0.23	i	26%*	i	nt	nt	nt	nt
